# Measurements taken from PubChem BioAssay (NCI).
# The panel holds about 83,000 compounds, 20% with a hit somewhere; the sample as a whole holds those more often.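 Interpretation: 100, growth as untreated; towards 0, rising growth inhibition; 0, no net growth; 0 to -100, cell death. Compounds scoring below 10 were considered active.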 Unmarked numbers belong to inactive results. Active and inactive are the calls of the source.
# System: CAKI-1 renal
# Assay: NCI-60 one-dose screen, 48 h (100 = growth as untreated, 0 = no growth, -100 = all killed)
# Conditions: 10 µM
row,SMILES,growth
1,CC1(O)CCC2CC3OC3(C)CCC3OC3(C)CCC1C2(C)C (stereo unspecified),100%
2,C(CCCC1=NCCO1)CCCC1=NCCO1,103%
3,COc1ccc(Nc2cc(C)nc(NCCCNc3ccnc4cc(Cl)ccc34)n2)cc1,-69.6% (active)
4,N#Cc1cc(-c2cc3ccccc3o2)oc1N,-10.4% (active)
5,CC1(C)N=C(N)N=C(N)N1c1ccc(CCc2ccccc2)c(Cl)c1,53.2%
6,Cc1cc(C)c(NC(=O)c2sc3nc4c(cc3c2N)C(=O)CCC4)c(C)c1,-22.2% (active)
7,O=C1Nc2ccccc2C1=NC1CCCCC1,79.3%
8,COc1ccc(Nc2ccnc(NCCNc3ccnc4cc(Cl)ccc34)n2)cc1,60.6%
9,Nc1nc(N)c(NC(=O)CNc2ccc(C(=O)O)cc2)c(N)n1,91.5%
10,CCN(CC)CCNC(=O)c1ccc(NC(C)=O)cc1,95.2%
11,c1ccc(CP(Cc2ccccc2)c2ccccc2)cc1,92.3%
12,COc1ccc2c(c1)[n+]([O-])c(C#N)c(NC(=O)c1ccco1)[n+]2[O-],96.5%
13,NC(=S)N=Nc1c(O)c2ccccc2c2ccccc12,83.5%
14,CCOC(=O)C(CSC(c1ccccc1)(c1ccccc1)c1ccccc1)NC(=O)C(CSC(c1ccccc1)(c1ccccc1)c1ccccc1)NC(c1ccccc1)(c1ccccc1)c1ccccc1 (stereo unspecified),87%
15,N#Cc1ncc(-c2cc(F)c(F)c(F)c2)c(NC2CCCCCC2)n1,92.9%
16,O=C1/C(=C\c2ccccc2)CN(C(=O)c2ccccc2F)C/C1=C\c1ccccc1,30.4%
17,COc1ccc(/C=C/C(C)=N/OCC(=O)O)cc1,106%
18,COc1ccc2c(c1)nc(N)c1c3cccnc3cn21,-15.7% (active)
19,COc1ccc(-c2nn(-c3cccc(NC(=O)Nc4ccc(Cl)c(C(F)(F)F)c4)c3)cc2-c2ccncc2)cc1Cl,9.1% (active)

row,SMILES,growth
1,CS(=O)(=O)Nc1ccc(Nc2c3ccccc3nc3cc([N+](=O)[O-])ccc23)cc1,37.7%
2,Cc1ccc(C)c(C(O)(c2cc(C)ccc2C)C2(O)CCCCC2)c1,80.5%
3,CC1CC(=O)OC(C)C1 (stereo unspecified),93%
4,Cc1cs/c(=N\NC(=O)c2cc(-c3cc4ccccc4o3)nn2-c2ccccc2)n1-c1ccccc1,100%
5,CN(C)c1ccc(N=C2C=CC(=O)c3ccccc32)cc1,80.9%
6,Cc1ccc(NC(=O)NC2CCCCC2)cc1,104%
7,COc1ccc(/C=C2/CN(C(=O)c3ccc(C)cc3)C/C(=C\c3ccc(OC)cc3)C2=O)cc1,85.2%
8,Cc1ccc(Nc2cc(C)nc(NCCCNc3ccnc4cc(Cl)ccc34)n2)cc1,-87.2% (active)
9,O=C1/C(=C\c2ccc(F)cc2)CN(C(=O)c2ccccc2F)C/C1=C\c1ccc(F)cc1,-35.4% (active)
10,c1ccc([I+]c2ccccc2)cc1,37.3%
11,Cc1[nH]nc2c1C(c1cnn(C)c1)C(C#N)=C(N)O2 (stereo unspecified),102%
12,CCOC(=O)N1C/C(=C/c2ccc(OC)cc2)C(=O)/C(=C/c2ccc(OC)cc2)C1,41.9%
13,COc1ccc(Nc2ncnc3c2c(SC)nn3-c2ccccc2)cc1,82.7%
14,CSC1=NCCCC1,115%
15,Clc1nc(Cl)c2c(ncn2C/C=C\Cn2cnc3c(Cl)nc(Cl)nc32)n1,-100% (active)
16,O=C(O)CCCCSc1ncnc2nc[nH]c12,93.5%
17,CN(C)CCS(=O)(=O)CCN(C)C,112%
18,Clc1ccc(Nc2ccnc(NCCCNc3ccnc4cc(Cl)ccc34)n2)cc1,-71.5% (active)

# System: A498 renal
# Assay: as above
# Conditions: 10 µM
row,SMILES,growth
1,CN(C)CCN=c1nc2c(c(N)n1-c1ccccc1)c(=S)n(-c1ccccc1)c(=S)n2-c1ccccc1,40.3%
2,C(CCCC1=NCCO1)CCCC1=NCCO1,101%
3,COc1ccc(Nc2cc(C)nc(NCCCNc3ccnc4cc(Cl)ccc34)n2)cc1,-0.29% (active)
4,CC1(C)N=C(N)N=C(N)N1c1ccc(CCc2ccccc2)c(Cl)c1,40.9%
5,Cc1cc(C)c(NC(=O)c2sc3nc4c(cc3c2N)C(=O)CCC4)c(C)c1,-7.37% (active)
6,O=C1Nc2ccccc2C1=NC1CCCCC1,109%
7,COc1ccc(Nc2ccnc(NCCNc3ccnc4cc(Cl)ccc34)n2)cc1,37.3%
8,Nc1nc(N)c(NC(=O)CNc2ccc(C(=O)O)cc2)c(N)n1,101%
9,CCN(CC)CCNC(=O)c1ccc(NC(C)=O)cc1,78.7%
10,c1ccc(CP(Cc2ccccc2)c2ccccc2)cc1,103%
11,NC(=S)N=Nc1c(O)c2ccccc2c2ccccc12,101%
12,CCCCOc1ccc(NC(=O)Nc2nnc(C)s2)cc1,108%
13,CCOC(=O)C(CSC(c1ccccc1)(c1ccccc1)c1ccccc1)NC(=O)C(CSC(c1ccccc1)(c1ccccc1)c1ccccc1)NC(c1ccccc1)(c1ccccc1)c1ccccc1 (stereo unspecified),91.3%
14,N#Cc1ncc(-c2cc(F)c(F)c(F)c2)c(NC2CCCCCC2)n1,52.2%
15,O=C1/C(=C\c2ccccc2)CN(C(=O)c2ccccc2F)C/C1=C\c1ccccc1,45%
16,COc1ccc(/C=C/C(C)=N/OCC(=O)O)cc1,72.8%
17,COc1ccc2c(c1)nc(N)c1c3cccnc3cn21,-9.56% (active)

row,SMILES,growth
1,COc1ccc(-c2nn(-c3cccc(NC(=O)Nc4ccc(Cl)c(C(F)(F)F)c4)c3)cc2-c2ccncc2)cc1Cl,-0.894% (active)
2,CS(=O)(=O)Nc1ccc(Nc2c3ccccc3nc3cc([N+](=O)[O-])ccc23)cc1,45.4%
3,Cc1ccc(C)c(C(O)(c2cc(C)ccc2C)C2(O)CCCCC2)c1,94.5%
4,CC1CC(=O)OC(C)C1 (stereo unspecified),96.1%
5,CN(C)c1ccc(N=C2C=CC(=O)c3ccccc32)cc1,91.3%
6,Cc1ccc(NC(=O)NC2CCCCC2)cc1,98.2%
7,COc1ccc(/C=C2/CN(C(=O)c3ccc(C)cc3)C/C(=C\c3ccc(OC)cc3)C2=O)cc1,89.4%
8,Cc1ccc(Nc2cc(C)nc(NCCCNc3ccnc4cc(Cl)ccc34)n2)cc1,-59.4% (active)
9,O=C1/C(=C\c2ccc(F)cc2)CN(C(=O)c2ccccc2F)C/C1=C\c1ccc(F)cc1,47.5%
10,c1ccc([I+]c2ccccc2)cc1,65%
11,Cc1[nH]nc2c1C(c1cnn(C)c1)C(C#N)=C(N)O2 (stereo unspecified),69.9%
12,CCOC(=O)N1C/C(=C/c2ccc(OC)cc2)C(=O)/C(=C/c2ccc(OC)cc2)C1,-0.589% (active)
13,COc1ccc(Nc2ncnc3c2c(SC)nn3-c2ccccc2)cc1,118%
14,CSC1=NCCCC1,106%
15,O=C(O)CCCCSc1ncnc2nc[nH]c12,132%
16,CN(C)CCS(=O)(=O)CCN(C)C,96%
17,Clc1ccc(Nc2ccnc(NCCCNc3ccnc4cc(Cl)ccc34)n2)cc1,-4.52% (active)
